Measured values as given in PubChem BioAssay (Tox21).
Inconclusive results are not listed. Calls of active or inactive are those of the source. Unless noted, calls come from the whole dose curve.

Key:
[1] = qHTS assay to identify small molecule agonists of the NFkB signaling pathway - cell viability counter screen (AID 1159515); note: nearly all actives have a fitted effect of over 55% in size; note: potency is the fitted concentration of half-maximal effect; for activity, negative = cytotoxic: series mostly up to about 61 µM; % is set by controls: 0 for no effect and ±100 for the full control effect
Method in brief: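 Parallel cytotoxicity counter screen in ME-180 cells carrying an NFkB-response-element beta-lactamase reporter, 2,000 cells/well. Compound exposure lasted 5 hr at 37 C, 5% CO2. Cell viability was quantified by CellTiter-Glo luminescence.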

[2] = qHTS assay to identify small molecule agonists of the endoplasmic reticulum stress response signaling pathway (AID 1159516; active = well fitted activation curve with a large enough effect in the signal ratio in the repeat runs, not every such curve was filed as active; the % refers to the signal ratio; note: % is set by controls: 0 for no effect and ±100 for the full control effect)
Method in brief: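 Using a HeLa line with an ESRE-driven beta-lactamase gene, agonist activity was measured by FRET substrate fluorescence (460 and 530 nm emission) after cells were treated with compounds for 5 hr at 37 C and 5% CO2.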

[3] = qHTS assay to identify small molecule agonists of the endoplasmic reticulum stress response signaling pathway - cell viability counter screen (AID 1159517); note: nearly all actives have a fitted effect of over 50% in size; note: potency is the fitted concentration of half-maximal effect;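 for activity change, negative = cytotoxicity: HeLa cells carrying an ER stress response element beta-lactamase reporter; series mostly up to about 61 µM; % is set by controls: 0 for no effect and ±100 for the full control effect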
Method in brief: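 ESRE-bla HeLa cells (1,500/well) were plated overnight at 37 C and exposed to compounds for 5 hr. After the 2 hr beta-lactamase substrate read, CellTiter-Glo went into the same wells, and luminescence was read after 30 min at room temperature.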

[4] = qHTS assay to identify small molecule agonists of the AP-1 signaling pathway - cell viability counter screen (AID 1159525); note: nearly all actives have a fitted effect of over 55% in size
Method in brief: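 Intracellular ATP by Cell Titer Glo luminescence (30 min, RT) in the same ME-180 AP-1-bla wells after the 5 h compound exposure at 37 °C. Normalised to tetra n-octyl ammonium bromide and DMSO controls.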

[5] = qHTS assay to identify small molecule agonists of the AP-1 signaling pathway (AID 1159526); note: % is set by controls: 0 for no effect and ±100 for the full control effect
[6] = target: Retinoic acid receptor RXR-alpha (Homo sapiens) (UniProt P19793); assay: qHTS assay to identify small molecule agonists of the RXR signaling pathway (AID 1159527); note: % is set by controls: 0 for no effect and ±100 for the full control effect; nearly all actives have a fitted effect of over 35% in size
Method in brief: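 GeneBLAzer RXR-alpha-UAS-bla HEK 293T cells in medium with 2% charcoal-stripped FBS, pre-incubated 5 hr at 37 C, then exposed to compounds 16 hr. Beta-lactamase reporter read by FRET substrate, 2 hr room temperature, 460/530 nm emission.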

[7] = qHTS assay to identify small molecule agonists of the RXR signaling pathway - cell viability counter screen (AID 1159529; active = well fitted curve in the direction sought with a large enough effect in the repeat runs; an effect the other way counts as inactive or inconclusive; note: nearly all actives have a fitted effect of over 50% in size; note: potency is the fitted concentration of half-maximal effect)
Method in brief: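 RXR-alpha-UAS-bla HEK 293T cells in medium with 2% charcoal-stripped FBS were preincubated 5 hr, then exposed to compounds for 16 hr at 37 C. Viability was read as CellTiter-Glo luminescence after 30 min at room temperature.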

[8] = qHTS assay to identify small molecule antagonists of the vitamin D receptor (VDR) signaling pathway - cell viability counter screen (AID 743225; active = well fitted curve in the direction sought with a large enough effect in the repeat runs; an effect the other way counts as inactive or inconclusive; note: % is set by controls: 0 for no effect and ±100 for the full control effect; nearly all actives have a fitted effect of over 50% in size)
Method in brief: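 VDR-bla HEK 293T cells, 4 h pre-incubation at 37C, then compound plus 1-alpha,25-dihydroxyvitamin D3 (3 nM final) for 16 h. After the beta-lactamase FRET read, CellTiter-Glo was added to the same wells; luminescence after 30 min at room temperature.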

[9] = target: Nuclear receptor ROR-gamma (Homo sapiens) (UniProt P51449); assay: qHTS assay to identify small molecule antagonists of the retinoid-related orphan receptor gamma (ROR-gamma) signaling pathway (AID 1159521; active = well fitted curve in the direction sought with a large enough effect in the repeat runs; an effect the other way counts as inactive or inconclusive; note: nearly all actives have a fitted effect of over 50% in size; note: potency is the fitted concentration of half-maximal effect)
Method in brief: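 Tet-on RORγ CHO cells carrying a ROR response element–luciferase reporter were pretreated with compounds for 2 h, then induced with 1 uM (final) doxycycline hyclate for 16 h at 37 C. Antagonism was read as decreased ONE-Glo luminescence.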

[10] = qHTS assay to identify small molecule antagonists of the retinoid-related orphan receptor gamma (ROR-gamma) signaling pathway - cell viability counter screen (AID 1159520; active = well fitted curve in the direction sought with a large enough effect in the repeat runs; an effect the other way counts as inactive or inconclusive)
Method in brief: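 Cytotoxicity was read from cellular ATP (CellTiter-Glo luminescence) after 16 hr at 37 C with 1 uM doxycycline induction. The inducer was added 2 hr after compound transfer to Tet-on ROR gamma CHO cells.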

Sequence of Retinoic acid receptor RXR-alpha (Homo sapiens) (P19793 whole entry, looked up): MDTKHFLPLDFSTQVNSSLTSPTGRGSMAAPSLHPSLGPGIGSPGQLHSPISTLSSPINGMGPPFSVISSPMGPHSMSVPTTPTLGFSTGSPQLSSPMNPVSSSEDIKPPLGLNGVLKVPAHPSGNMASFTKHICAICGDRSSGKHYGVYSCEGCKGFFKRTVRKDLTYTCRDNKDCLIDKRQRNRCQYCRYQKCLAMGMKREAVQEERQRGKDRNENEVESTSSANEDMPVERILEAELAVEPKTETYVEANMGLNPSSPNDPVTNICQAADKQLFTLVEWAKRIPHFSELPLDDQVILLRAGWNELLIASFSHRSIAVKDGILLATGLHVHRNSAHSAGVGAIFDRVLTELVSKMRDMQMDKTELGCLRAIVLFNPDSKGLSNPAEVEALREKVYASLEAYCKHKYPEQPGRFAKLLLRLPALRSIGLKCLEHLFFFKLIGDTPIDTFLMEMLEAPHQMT

COc1cc(S(=O)(=O)O)c(C)cc1N=Nc1c(O)ccc2cc(S(=O)(=O)O)ccc12
inactive: Potency [1] | Potency [2] | Potency [3] | Potency [4] | Potency [5] | Potency [6] | Potency [7]

C=CC(=O)Nc1cc2c(Nc3ccc(F)c(Cl)c3)ncnc2cc1OCCCN1CCOCC1
inactive: Potency [8] | Potency [2] | Potency [9]
active: Potency [1] 15.1 µM | Potency [3] 16.9 µM | Potency [7] 4.77 µM

O=c1[nH]c2ccccc2n1CCCN1CCN(C(c2ccccc2)c2ccccc2)CC1
inactive: Potency [1] | Potency [2] | Potency [3] | Potency [4] | Potency [5]

c1ccc(SSc2ccccc2)cc1
inactive: Potency [8] | Potency [1] | Potency [2] | Potency [3] | Potency [9] | Potency [4]

C[Si](Cl)(c1ccccc1)c1ccccc1
inactive: Potency [8] | Potency [1] | Potency [2] | Potency [3] | Potency [4] | Potency [6] | Potency [7]

O=C(Oc1ccccc1)Oc1ccccc1
inactive: Potency [1] | Potency [2] | Potency [10] | Potency [9] | Potency [4] | Potency [5] | Potency [7]

O[C@@H]([C@H](O)[C@H](O)CBr)[C@H](O)CBr
inactive: Potency [8] | Potency [1] | Potency [2] | Potency [10] | Potency [9] | Potency [4] | Potency [5] | Potency [6] | Potency [7]

CCCCOC(=O)CO
inactive: Potency [8] | Potency [1] | Potency [2] | Potency [10] | Potency [9] | Potency [4] | Potency [5] | Potency [6] | Potency [7]

C#C[C@]1(OC(C)=O)CC[C@H]2[C@@H]3CCC4=C/C(=N/O)CC[C@@H]4[C@H]3CC[C@@]21CC
inactive: Potency [1] | Potency [2] | Potency [10]

CN(C)[C@@H](CCOc1cccc2ccccc12)c1ccccc1
active: Potency [7] 21.3 µM
inactive: Potency [1] | Potency [2] | Potency [3]

C=C(C)C(=O)OCCCCCCCCCC
inactive: Potency [1] | Potency [2] | Potency [10] | Potency [9] | Potency [4]

CC(C)(C)CC(C)(C)c1ccc(Nc2ccc(C(C)(C)CC(C)(C)C)cc2)cc1
inactive: viability change, negative = cytotoxic [8] 20.6% [at 6.95 µM] | activity, negative = cytotoxic [1] -7.48% [at 6.95 µM] | activation [2] -2.77% [at 6.95 µM] | activity, negative = cytotoxicity [10] -0.0922% [at 8.39 µM] | activity change, negative = inhibition [9] 1.61% [at 8.39 µM] | viability change, negative = cytotoxic [4] -3.55% [at 6.97 µM] | activation [5] 15.6% [at 6.97 µM] | activation [6] 3.93% [at 6.98 µM] | activity change, negative = cytotoxicity [7] 2.3% [at 6.97 µM]

O=C(O)c1cc(=O)c2ccccc2o1
inactive: Potency [8] | Potency [1] | Potency [2] | Potency [10] | Potency [9] | Potency [4] | Potency [5] | Potency [6] | Potency [7]

CCCCCCCCCCOC(=O)c1ccccc1C(=O)OCCCCCCCC
inactive: Potency [8] | Potency [1] | Potency [2] | Potency [10] | Potency [9] | Potency [4] | Potency [5] | Potency [6] | Potency [7]

S=C([S-])NCCNC(=S)[S-].S=C([S-])NCCNC(=S)[S-].[Mn+2].[Zn+2]
inactive: Potency [8] | Potency [1] | Potency [2] | Potency [3] | Potency [7]

Cc1ccc(C(=O)O)cc1
inactive: Potency [8] | Potency [1] | Potency [2] | Potency [10] | Potency [9] | Potency [4] | Potency [5] | Potency [6] | Potency [7]

Clc1sc(Cl)c(Cl)c1Cl
inactive: Potency [8] | Potency [1] | Potency [2] | Potency [10] | Potency [9] | Potency [4] | Potency [5] | Potency [6] | Potency [7]

CCCC(=O)OCCc1ccccc1
inactive: Potency [8] | Potency [1] | Potency [2] | Potency [10] | Potency [9] | Potency [4] | Potency [5] | Potency [6] | Potency [7]

O=[N+]([O-])c1ccc(F)c(Cl)c1
inactive: Potency [8] | Potency [1] | Potency [2] | Potency [10] | Potency [9] | Potency [4] | Potency [5] | Potency [6]

CCC(=O)C(=O)CC
inactive: Potency [8] | Potency [1] | Potency [2] | Potency [10] | Potency [9] | Potency [4] | Potency [5] | Potency [6] | Potency [7]

CC(=O)c1ccc(C(C)=O)cc1
inactive: Potency [8] | Potency [1] | Potency [2] | Potency [10] | Potency [9] | Potency [4] | Potency [5] | Potency [6] | Potency [7]

Clc1ccnc(Cl)n1
inactive: Potency [8] | Potency [1] | Potency [2] | Potency [10] | Potency [9] | Potency [4] | Potency [5] | Potency [6] | Potency [7]

CCc1oc2ccccc2c1C(=O)c1cc(I)c(O)c(I)c1
inactive: Potency [1] | Potency [2] | Potency [10] | Potency [4]
active: Potency [9] 11.9 µM

CCCC(=O)OC(C)(C)Cc1ccccc1
inactive: Potency [1] | Potency [2] | Potency [10] | Potency [9] | Potency [4] | Potency [5] | Potency [6] | Potency [7]

OC[C@H]1O[C@H](O[C@H]2O[C@H](CO)[C@@H](O)[C@H](O)[C@H]2O)[C@H](O)[C@@H](O)[C@@H]1O
inactive: Potency [1] | Potency [2] | Potency [10] | Potency [9] | Potency [4] | Potency [5] | Potency [7]

O=[N+]([O-])c1cccc(C(F)(F)F)c1
inactive: Potency [1] | Potency [2] | Potency [10] | Potency [9] | Potency [4] | Potency [5] | Potency [6] | Potency [7]
